# Results from PubChem BioAssay (NCATS).
# Results filed as inconclusive are left out. Entries that show only a call come without a potency. Active and inactive are the calls of the source. Unless noted, calls come from the whole dose curve; as a rule, active = well fitted curve in the direction sought with a large enough effect; inconclusive = small, poorly fitted or top-dose-only effect, or another doubt; inactive = no such curve, though single readings can be large; an effect the other way counts as inactive or inconclusive.
# What was measured:
# [1] = qHTS for Activators of Parkin Expression: LOPAC Validation Assay (FLuc Reporter) (AID 720573)
# Method in brief: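 FLuc luminescence read-out from a neuronal line expressing a Parkin-promoter-driven coincidence reporter. Cells treated 24 h at 37 C, 5% CO2 with compounds at 7 concentrations; signal increase normalized to DMSO and positive control.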
# [2] = molecular target: T1, Hexokinase-4 (Homo sapiens) + Glucokinase regulatory protein (Homo sapiens) (UniProt P35557+Q14397); assay: qHTS assay for inhibitors of recombinant human GCK-GKRP interaction: Diaphorase-coupled assay (AID 743205)
# Method in brief: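 Resorufin fluorescence (525/590 nm), read each minute over 30 min, reports GCK activity coupled via G6PDH and diaphorase. Reaction: 10 nM GST-GCK, 10 nM FLAG-GKRP, 5 mM glucose, 0.4 mM ATP, 0.15 mM NADP+, 0.1 mM resazurin.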
# [3] = molecular target: T1, Hexokinase-4 (Homo sapiens) + Glucokinase regulatory protein (Homo sapiens); assay: qHTS assay for inhibitors of recombinant human GCK-GKRP interaction: ADP-Glo assay (AID 743206)
# Method in brief: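 GST-GCK and FLAG-GKRP (15 nM each in the dispensed mix, with 2 uM S6P) react with 0.4 mM ATP and 5 mM glucose (final) in Hepes pH 7.6 for 60 min at room temperature. ADP is measured by ADP-Glo luminescence.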
# [4] = molecular target: T1, Hexokinase-4 (Homo sapiens) + Glucokinase regulatory protein (Homo sapiens); assay: qHTS assay for inhibitors of recombinant human GCK-GKRP interaction: HTRF assay (AID 743207)
# Method in brief: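 HTRF read-out (ex 320 nm; 615/665 nm emission) after 60 min RT equilibration of 5 nM GST-GCK, 5 nM FLAG-GKRP, 2 uM S6P, compound and anti-FLAG/anti-GST detection antibodies; signal normalized between DMSO wells with and without GCK.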
# [5] = qHTS Assay for Identifying Gametocytocidal Compounds (AID 743244);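 note: actives lower the fluorescent signal which means gametocytes are killed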; conditions: P. falciparum 3D7 stage III-V gametocytes, alamarBlue, 72 h; max response: stronger effect = lower value
# Method in brief: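 3D7 gametocytes, stages III–V, 20,000/well; cpd 72 h, 37 °C/5% CO2; + alamarBlue 24 h; fluor. Ex 525/Em 598.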
# [6] = Natriuretic polypeptide receptor (hNpr1) antagonism - Pilot counterscreen GloSensor control cell line (AID 1347045; calls by dose curve)
# Method in brief: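 This counterscreen uses HEK293 cells expressing the GIP/pGS-40F cGMP biosensor. Compound-treated cells are challenged with 50 uM sodium nitroprusside, and the luciferase signal is compared before and after stimulation.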
# [7] = molecular target: Atrial natriuretic peptide receptor 1 (Homo sapiens) (UniProt P16066); assay: Natriuretic polypeptide receptor (hNpr1) antagonism - Pilot screen (AID 1347049; calls by dose curve;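 note: agonist-evoked cGMP luminescence read 20 min after hNppA addition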)
# Method in brief: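 HEK293 cells co-expressing hNpr1 and the GloSensor pGS-40F cGMP luciferase sensor were preloaded with 2% GloSensor reagent for 2 h. Compounds were added for 30 min at room temperature, then cells were stimulated with 0.1 nM hNppA for 20 min before luminescence readout.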
# [8] = molecular target: Atrial natriuretic peptide receptor 2 (Homo sapiens) (UniProt P20594); assay: Natriuretic polypeptide receptor (hNpr2) antagonism - Pilot subtype selectivity assay (AID 1347050; calls by dose curve)
# Method in brief: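 cGMP-sensor HEK293/hNpr2 cells; 2% GloSensor reagent 2 h RT; compounds 30 min; baseline luminescence read; 1 nM hNppC agonist 20 min RT; final luminescence read by CCD camera. Antagonism = reduced post-agonist signal.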
# [9] = NS1 protein of Zika virus - qHTS assay to identify small molecule inhibitors in human HEK 293 cells (AID 1347053); note: nearly all actives have a fitted effect of over 55% in size
# Method in brief: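 Inhibition of NS1 expression was scored in HEK 293 cells given compound 1 h ahead of MR766 virus (MOI = 0.5). Following 24 h at 37 C, two anti-NS1 antibodies generated a TR-FRET signal, scaled between uninfected and infected controls.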
# [10] = molecular target: T2, Tyrosine-protein phosphatase non-receptor type substrate 1 (Homo sapiens) + Leukocyte surface antigen CD47 (Homo sapiens) (UniProt P78324+Q08722); assay: CD47-SIRPalpha protein protein interaction - LANCE assay qHTS validation (AID 1347057; active = well fitted curve in the direction sought with a large enough effect in the signal ratio, with a control signal flat, not every such curve was filed as active; the % refers to the signal ratio)
# Method in brief: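 First, His-tagged CD47 and Eu-labelled anti-His antibody met the compound for 30 min; next, site-specifically biotinylated SIRPalpha was added for 30 min; finally streptavidin-APC was added before reading the TR-FRET ratio.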
# [11] = molecular target: T2, Tyrosine-protein phosphatase non-receptor type substrate 1 (Homo sapiens) + Leukocyte surface antigen CD47 (Homo sapiens); assay: CD47-SIRPalpha protein protein interaction - HTRF assay qHTS validation (AID 1347058; active = well fitted curve in the direction sought with a large enough effect in the signal ratio, not every such curve was filed as active; the % refers to the signal ratio)
# Method in brief: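 TR-FRET read (Ch1/Ch2 ratio) of soluble extracellular CD47 and Avi-biotinylated SIRPalpha domains in PBS pH 7.4 with 0.05% IGEPAL; 7-point compound titration. Sequential 30 min room-temperature steps; non-biotinylated SIRPalpha as control inhibitor.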
# [12] = molecular target: T2, Tyrosine-protein phosphatase non-receptor type substrate 1 (Homo sapiens) + Leukocyte surface antigen CD47 (Homo sapiens); assay: CD47-SIRPalpha protein protein interaction - Alpha assay qHTS validation (AID 1347059);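 note: bead proximity luminescence from CD47 binding SIRPalpha after compound preincubation with SIRPalpha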
# Method in brief: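 Soluble extracellular domains: Avi-tag biotinylated SIRPalpha (25 nM) preincubated 30 min RT with compound, then 6His-CD47 (12.5 nM) 30 min; Ni-NTA acceptor and streptavidin donor beads (10 ug/mL) 30 min, AlphaScreen read. PBS pH 7.4, 0.05% IGEPAL.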
# [13] = molecular target: Parathyroid hormone/parathyroid hormone-related peptide receptor (Homo sapiens) (UniProt Q03431); assay: qHTS for PTHR1 Agonists: Optimization Screen against the NCGC LOPAC library (AID 1347079);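 note: GloSensor cAMP luminescence in HEK-293 GP2 cells expressing human PTHR1 with IBMX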
# Method in brief: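 Compounds were tested across a qHTS titration. PTHR1-expressing GP2 cells report cAMP rises via GloSensor luminescence after 1 hr compound exposure at 37C with IBMX present.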
# [14] = test system: Zika virus NS2B-NS3 protease (unlinked); assay: Optimization of GU AMC qHTS for Zika virus inhibitors: Unlinked NS2B-NS3 protease assay (AID 1347151); note: nearly all actives have a fitted effect of over 80% in size
# Method in brief: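 Fluorescence read-out (340 nm ex / 450 nm em) of AMC peptide cleavage, taken immediately and after 15 min at room temperature (~20% conversion). Enzyme was the unlinked NS2B–NS3 complex at 25 nM in Tris pH 8.0 buffer.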
# [15] = test system: Zika virus NS2B-NS3 protease; assay: Primary screen GU AMC qHTS for Zika virus inhibitors (AID 1347154); note: nearly all actives have a fitted effect of over 70% in size
# Method in brief: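 Unlinked Zika NS2B hydrophilic domain/NS3 protease domain noncovalent complex (25 nM final) in 10 mM Tris-HCl pH 8.0, 0.01% Tween 20, with AMC peptide substrate. Fluorescence (ex 340, em 450 nm) change over 15 min, room temperature; percent inhibition fitted to 4-parameter Hill equation.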
# [16] = molecular target: Lysine-specific demethylase 5B (Homo sapiens) (UniProt Q9UGL1); assay: Optimization screen for KDM5B Histone Demethylases FDH coupled qHTS against the LOPAC library (AID 1347166)
# Method in brief: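 KDM5BDeltaAP (200nM final) preincubated 10 min with compound, then 12.5uM H3K4Me3, 25uM a-ketoglutarate, ascorbate, Fe(II), NAD+ and FDH added; 50mM HEPES pH 7.5, 0.01% Tween-20. NADH fluorescence (340/450 nm) change over 30 min, room temperature.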
# [17] = qHTS to identify inhibitors of the type 1 interferon - major histocompatibility complex class I in skeletal muscle: primary screen against the NCATS LOPAC collection (AID 1347405);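 note: lytic HiBiT luminescence reporting HLA-B protein level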
# Method in brief: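 Cells: C25cl48 human myoblasts, HiBiT-tagged HLA-B*08:01, stimulated with IFN-beta 4.0 ng/ml. Compounds are titrated 1:4.3 over 7 points from 46 uM final and incubated 24 hrs; endogenous MHC class I is quantified by HiBiT lytic luminescence.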
# [18] = qHTS for inhibitors of adenylyl cyclases using a fission yeast platform: a pilot screen against the NCATS LOPAC library (AID 1347410)
# Method in brief: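 Read-out: fbp1-GFP fluorescence by laser scanning cytometry (488 nm laser), a gain of signal when AC/cAMP-PKA signalling is inhibited. Strain CHP2027 expressing AC9, GNAS and PDE4D2; compounds at up to 57 µM; 18 h, 30C.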
# [19] = Validation qHTS assay for inhibitors of Activation Induced Cytidine Deaminase (AID): UDG Counterscreen signal (AID 1347427)
# Method in brief: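 Counterscreen read of UDG activity (2 U/mL, 4/3x) in the FRET deamination format with AID (1 uM, 4/3x), DJC20/DJC23 substrates (250 nM, 4x), 4 h at room temperature. NaOH stop, fluorescence at 560 ex/665 em.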
# [20] = molecular target: Single-stranded DNA cytosine deaminase (Homo sapiens) (UniProt Q9GZX7); assay: Validation qHTS assay for inhibitors of Activation Induced Cytidine Deaminase (AID): AID signal (AID 1347429)
# Method in brief: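 In this coupled qHTS, AID deaminates a FRET-labelled ssDNA substrate in the presence of UDG over 4 hr at room temperature. Compounds span up to 114 uM final.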
# [21] = Primary qHTS for inhibitors of La Crosse Virus (LACV) - induced cell death in SH-SY5Y cells (AID 1508616);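 note: top concentration of the series differs between compounds; higher means more rescue of cells from virus-induced death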
# Method in brief: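 Readout was luminescence from ATPLite 1step added after a 6-day LACV infection (0.01 MOI) of SH-SY5Y cells that had received pin-transferred compound 24 hr after seeding.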
# [22] = molecular target: Calcium and integrin-binding protein 1 (Homo sapiens) (UniProt Q99828); assay: Validation qHTS for Identification of Calcium Integrin Binding protein 1 (CIB1) Competitor (AID 1508618)
# Method in brief: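 CIB1-GST (1 uM final) incubated 15 min at room temperature with compounds (up to 114 uM), then FITC-labelled alphaIIb peptide (100 nM) added. FP read (Ex 480/Em 540) after 15 min, pH 7.4 buffer containing 5 mM CaCl2.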
# [23] = Primary qHTS for small molecule stabilizers of the endoplasmic reticulum resident proteome: Secreted ER Calcium Modulated Protein (SERCaMP) assay (AID 1508630)
# Method in brief: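 GLuc-SERCaMP-expressing SH-SY5Y cells, pretreated 16 h with compound, are challenged with thapsigargin to empty ER calcium stores; after 4 h, coelenterazine is added directly to the medium and luminescence is imaged.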
# Papain (Carica papaya) = Papain (Carica papaya) (UniProt P00784); assay: Primary qHTS assay for inhibitors of the protease papain (AID 1645873);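 note: papain turnover of Z-FR-AMC read as the AMC fluorescence gain over 10 min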
# [24] = molecular target: Catechol O-methyltransferase (Homo sapiens) (UniProt P21964); assay: Confirmatory Screen for Target Class Profiling of Small Molecule Inhibitors of Methyltransferases (AID 1745852; calls by dose curve); conditions: MTase-Glo luminescence, SAH detection, recombinant enzyme; measured here: COMT max response; stronger effect = lower value
# [25] = molecular target: Guanidinoacetate N-methyltransferase (Homo sapiens) (UniProt Q14353); assay: as above; conditions: activity change, negative = inhibition: at 57.3 µM (top of the series) unless noted
# [26] = molecular target: Nicotinamide N-methyltransferase (Homo sapiens) (UniProt P40261); assay: as above; conditions: MTase-Glo luminescence, SAH detection, recombinant enzyme; measured here: NNMT max response; stronger effect = lower value
# [27] = molecular target: Phenylethanolamine N-methyltransferase (Homo sapiens) (UniProt P11086); assay: as above; conditions: MTase-Glo luminescence, SAH detection, recombinant enzyme; measured here: PNMT max response; stronger effect = lower value
# [28] = molecular target: Glutathione peroxidase 1 (Homo sapiens) (UniProt P07203); assay: Primary qHTS Assay for Inhibitors of Recombinant Selenoprotein Glutathione Peroxidase 1 (GPX1) (AID 1845191); note: nearly all actives have a fitted effect of over 65% in size
# Method in brief: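 Recombinant GPX1 (10 nM final) was preincubated with compound for 30 min at room temperature, then reacted with 1 mM GSH, 0.5 mM CHP, 0.5 mM NADPH and 100 nM glutathione reductase; NADPH fluorescence (340/450 nm) was read at 0 and 15 min.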
# [29] = molecular target: Phospholipid hydroperoxide glutathione peroxidase GPX4 (Homo sapiens) (UniProt P36969); assay: Primary qHTS Assay for Inhibitors of Recombinant Selenoprotein Glutathione Peroxidase 4 (GPX4) (AID 1845192); conditions: outcome: dose series up to 50 µM unless noted; note: nearly all actives have a fitted effect of over 65% in size
# Method in brief: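 GR-coupled readout: 100 nM GR, 1 mM GSH, 0.5 mM NADPH; NADPH fluorescence (ex 340/em 450 nm) read at t=0 and after 15 min RT. GPX4 200 nM, preincubated 30 min with compound; substrate 0.5 mM CHP.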
# T2 sequence (P78324 whole entry, looked up): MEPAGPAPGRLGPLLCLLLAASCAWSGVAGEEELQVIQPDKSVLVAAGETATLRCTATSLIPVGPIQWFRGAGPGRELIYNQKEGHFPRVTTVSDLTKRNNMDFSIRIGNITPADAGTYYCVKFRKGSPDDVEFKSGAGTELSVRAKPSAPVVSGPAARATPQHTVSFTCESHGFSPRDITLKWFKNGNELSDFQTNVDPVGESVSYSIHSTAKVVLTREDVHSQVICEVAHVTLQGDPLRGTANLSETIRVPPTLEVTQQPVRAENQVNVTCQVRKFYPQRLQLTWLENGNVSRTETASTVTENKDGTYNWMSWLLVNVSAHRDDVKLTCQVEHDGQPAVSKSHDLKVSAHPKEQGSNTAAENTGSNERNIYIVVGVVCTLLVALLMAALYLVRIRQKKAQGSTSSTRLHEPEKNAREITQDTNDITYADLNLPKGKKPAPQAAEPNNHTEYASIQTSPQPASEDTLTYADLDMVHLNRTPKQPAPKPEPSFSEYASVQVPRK
# T2 sequence (Q08722 whole entry, looked up): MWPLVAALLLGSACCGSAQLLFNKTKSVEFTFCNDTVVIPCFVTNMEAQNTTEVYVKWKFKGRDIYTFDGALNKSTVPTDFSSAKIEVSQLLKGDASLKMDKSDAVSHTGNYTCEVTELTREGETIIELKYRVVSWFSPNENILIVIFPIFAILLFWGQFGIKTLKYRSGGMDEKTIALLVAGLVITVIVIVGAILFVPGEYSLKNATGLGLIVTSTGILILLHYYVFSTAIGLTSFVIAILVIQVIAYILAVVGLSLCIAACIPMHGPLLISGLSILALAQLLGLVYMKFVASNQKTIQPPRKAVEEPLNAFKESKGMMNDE
# T1 sequence (P35557 whole entry, looked up): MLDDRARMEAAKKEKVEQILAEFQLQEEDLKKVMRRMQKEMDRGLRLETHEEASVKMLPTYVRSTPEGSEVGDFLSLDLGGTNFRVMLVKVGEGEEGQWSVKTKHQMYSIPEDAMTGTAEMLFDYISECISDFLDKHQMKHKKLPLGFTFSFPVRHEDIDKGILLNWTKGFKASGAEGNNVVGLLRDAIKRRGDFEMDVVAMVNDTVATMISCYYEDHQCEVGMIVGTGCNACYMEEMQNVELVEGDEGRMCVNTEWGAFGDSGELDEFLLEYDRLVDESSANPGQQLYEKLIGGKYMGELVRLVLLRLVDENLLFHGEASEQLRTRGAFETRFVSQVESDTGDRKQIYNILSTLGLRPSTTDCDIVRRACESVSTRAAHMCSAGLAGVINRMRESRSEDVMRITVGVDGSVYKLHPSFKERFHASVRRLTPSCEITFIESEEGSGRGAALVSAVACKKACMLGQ
# T1 sequence (Q14397 whole entry, looked up): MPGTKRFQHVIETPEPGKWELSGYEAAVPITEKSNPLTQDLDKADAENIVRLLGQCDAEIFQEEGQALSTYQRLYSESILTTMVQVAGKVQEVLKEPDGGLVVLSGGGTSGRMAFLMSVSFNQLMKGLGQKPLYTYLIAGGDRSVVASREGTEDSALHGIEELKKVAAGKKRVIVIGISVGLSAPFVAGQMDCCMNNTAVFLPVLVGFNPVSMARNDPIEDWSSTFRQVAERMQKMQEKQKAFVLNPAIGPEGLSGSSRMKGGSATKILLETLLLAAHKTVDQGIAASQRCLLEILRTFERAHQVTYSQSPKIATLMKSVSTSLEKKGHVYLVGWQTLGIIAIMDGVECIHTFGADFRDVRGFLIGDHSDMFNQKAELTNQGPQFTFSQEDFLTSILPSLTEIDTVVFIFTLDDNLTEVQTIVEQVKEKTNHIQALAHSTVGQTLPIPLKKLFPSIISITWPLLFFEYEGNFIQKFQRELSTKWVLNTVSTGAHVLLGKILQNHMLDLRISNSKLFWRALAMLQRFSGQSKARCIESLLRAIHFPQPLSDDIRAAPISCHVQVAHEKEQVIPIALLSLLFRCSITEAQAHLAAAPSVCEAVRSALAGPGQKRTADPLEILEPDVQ
# Chain of Single-stranded DNA cytosine deaminase (Homo sapiens) (Q9GZX7 whole entry, looked up): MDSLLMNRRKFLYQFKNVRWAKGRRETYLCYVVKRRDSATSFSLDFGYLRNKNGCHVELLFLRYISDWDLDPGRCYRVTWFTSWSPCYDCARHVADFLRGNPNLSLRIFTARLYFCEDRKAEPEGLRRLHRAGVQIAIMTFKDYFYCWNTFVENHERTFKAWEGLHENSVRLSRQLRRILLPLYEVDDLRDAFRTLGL
# Chain of Lysine-specific demethylase 5B (Homo sapiens) (Q9UGL1 whole entry, looked up): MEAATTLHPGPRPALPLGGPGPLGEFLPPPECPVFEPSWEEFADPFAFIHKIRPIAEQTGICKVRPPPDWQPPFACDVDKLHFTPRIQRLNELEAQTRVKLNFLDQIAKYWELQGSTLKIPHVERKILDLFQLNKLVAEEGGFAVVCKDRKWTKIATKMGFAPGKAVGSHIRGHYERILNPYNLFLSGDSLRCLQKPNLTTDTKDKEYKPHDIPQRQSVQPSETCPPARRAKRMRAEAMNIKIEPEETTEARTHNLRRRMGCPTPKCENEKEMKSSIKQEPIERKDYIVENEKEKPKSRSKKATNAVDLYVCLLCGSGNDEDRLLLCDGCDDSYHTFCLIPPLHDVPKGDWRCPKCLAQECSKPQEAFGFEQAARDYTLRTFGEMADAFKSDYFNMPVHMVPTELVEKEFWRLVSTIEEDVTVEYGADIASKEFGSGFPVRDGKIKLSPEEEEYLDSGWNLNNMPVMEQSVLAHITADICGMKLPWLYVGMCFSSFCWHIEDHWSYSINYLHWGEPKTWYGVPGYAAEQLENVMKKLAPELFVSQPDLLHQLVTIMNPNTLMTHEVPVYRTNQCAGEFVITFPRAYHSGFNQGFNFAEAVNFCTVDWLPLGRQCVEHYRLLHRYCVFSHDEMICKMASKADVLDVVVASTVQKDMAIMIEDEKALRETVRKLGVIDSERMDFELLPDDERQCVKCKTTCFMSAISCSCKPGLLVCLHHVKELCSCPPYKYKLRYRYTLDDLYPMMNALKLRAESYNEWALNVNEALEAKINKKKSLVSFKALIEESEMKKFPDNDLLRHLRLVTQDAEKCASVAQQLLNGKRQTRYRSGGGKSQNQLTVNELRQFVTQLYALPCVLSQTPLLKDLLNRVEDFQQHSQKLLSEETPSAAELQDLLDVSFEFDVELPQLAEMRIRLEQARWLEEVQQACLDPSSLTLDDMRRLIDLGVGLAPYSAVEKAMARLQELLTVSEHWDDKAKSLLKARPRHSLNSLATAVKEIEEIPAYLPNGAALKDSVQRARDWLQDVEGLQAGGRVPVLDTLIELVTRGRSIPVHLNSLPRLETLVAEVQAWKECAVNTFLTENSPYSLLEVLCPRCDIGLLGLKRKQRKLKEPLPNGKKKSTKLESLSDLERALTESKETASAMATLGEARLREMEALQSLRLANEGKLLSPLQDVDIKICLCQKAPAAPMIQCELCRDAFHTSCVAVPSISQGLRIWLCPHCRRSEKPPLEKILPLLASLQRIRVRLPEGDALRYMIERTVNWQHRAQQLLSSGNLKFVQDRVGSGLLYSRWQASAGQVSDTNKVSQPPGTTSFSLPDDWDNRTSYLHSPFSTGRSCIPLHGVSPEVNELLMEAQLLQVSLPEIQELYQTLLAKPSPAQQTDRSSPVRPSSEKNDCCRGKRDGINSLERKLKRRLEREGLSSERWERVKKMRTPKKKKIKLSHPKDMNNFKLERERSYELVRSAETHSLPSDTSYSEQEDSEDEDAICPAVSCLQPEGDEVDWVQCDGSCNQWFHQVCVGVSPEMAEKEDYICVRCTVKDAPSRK
# Chain of Atrial natriuretic peptide receptor 2 (Homo sapiens) (P20594 whole entry, looked up): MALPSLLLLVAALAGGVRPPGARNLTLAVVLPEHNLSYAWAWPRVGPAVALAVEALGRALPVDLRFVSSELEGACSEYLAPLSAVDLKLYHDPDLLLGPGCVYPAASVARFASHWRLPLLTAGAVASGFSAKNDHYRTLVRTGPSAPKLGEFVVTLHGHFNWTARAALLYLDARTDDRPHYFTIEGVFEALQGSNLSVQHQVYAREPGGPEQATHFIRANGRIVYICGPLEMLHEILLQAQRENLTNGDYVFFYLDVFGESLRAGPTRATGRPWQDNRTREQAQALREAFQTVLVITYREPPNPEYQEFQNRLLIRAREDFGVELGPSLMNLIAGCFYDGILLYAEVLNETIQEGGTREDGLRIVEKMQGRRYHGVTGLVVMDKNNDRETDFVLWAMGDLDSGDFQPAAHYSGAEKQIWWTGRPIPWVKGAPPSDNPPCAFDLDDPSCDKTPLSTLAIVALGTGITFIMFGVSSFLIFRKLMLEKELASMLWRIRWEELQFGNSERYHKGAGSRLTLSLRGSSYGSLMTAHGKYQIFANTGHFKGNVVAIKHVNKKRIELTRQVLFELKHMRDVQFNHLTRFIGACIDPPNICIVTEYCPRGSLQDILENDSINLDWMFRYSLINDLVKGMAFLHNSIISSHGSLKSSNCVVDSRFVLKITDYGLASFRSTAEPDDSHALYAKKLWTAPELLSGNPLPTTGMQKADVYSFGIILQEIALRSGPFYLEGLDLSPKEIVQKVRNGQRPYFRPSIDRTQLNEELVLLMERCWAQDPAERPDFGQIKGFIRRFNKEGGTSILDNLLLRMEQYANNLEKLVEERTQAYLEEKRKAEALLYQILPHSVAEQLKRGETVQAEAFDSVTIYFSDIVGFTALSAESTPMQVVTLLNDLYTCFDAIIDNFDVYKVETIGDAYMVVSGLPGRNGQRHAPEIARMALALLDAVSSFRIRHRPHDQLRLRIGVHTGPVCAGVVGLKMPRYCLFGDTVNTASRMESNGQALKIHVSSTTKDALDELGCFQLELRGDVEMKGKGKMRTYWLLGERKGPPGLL
# Chain of Phenylethanolamine N-methyltransferase (Homo sapiens) (P11086 whole entry, looked up): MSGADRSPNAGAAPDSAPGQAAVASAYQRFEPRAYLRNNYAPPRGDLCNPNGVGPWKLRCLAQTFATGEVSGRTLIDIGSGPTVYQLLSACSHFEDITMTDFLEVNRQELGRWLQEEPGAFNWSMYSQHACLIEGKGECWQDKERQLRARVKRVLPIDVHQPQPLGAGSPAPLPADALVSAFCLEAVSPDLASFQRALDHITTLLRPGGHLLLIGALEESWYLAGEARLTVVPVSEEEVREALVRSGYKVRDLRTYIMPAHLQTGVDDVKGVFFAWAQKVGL
smiles,measurement,setting,value
C[C@H](Cc1ccccc1)Nc1ncnc2c1ncn2[C@@H]1O[C@H](CO)[C@@H](O)[C@H]1O,Potency,[1],inactive
same,outcome,[2],inactive
same,outcome,[3],inactive
same,outcome,[4],inactive
same,max response,[5],-7.31% (inactive)
same,Potency,[6],inactive
same,Potency,[7],inactive
same,Potency,[8],inactive
same,outcome,[9],inactive
same,outcome,[10],inactive
same,outcome,[11],inactive
same,Potency,[12],inactive
same,outcome,[13],inactive
same,Potency,[14],inactive
same,Potency,[15],inactive
same,outcome,[16],inactive
same,Potency,[17],inactive
same,outcome,[18],inactive
same,outcome,[19],inactive
same,Potency,[20],inactive
same,outcome,[21],inactive
same,outcome,[22],inactive
same,Potency,[23],inactive
same,Potency,Papain (Carica papaya),inactive
same,activity,[24],-28.1%
same,"activity change, negative = inhibition",[25],-3.97%
same,activity,[26],4.48%
same,activity,[27],-12.3%
same,Potency,[28],inactive
same,Potency,[29],inactive
